Assay results from PubChem BioAssay AID1851 (National Center for Advancing Translational Sciences (NCATS), 2009).
Where “and” joins values, the source holds several entries; their conditions need not be identical. Equal values may be shown once. About 5,700 (36%) of roughly 16,000 compounds were called active. Inconclusive results (about 24%) are left out. Calls come from the whole dose curve; as a rule, active = well fitted curve in the direction sought with a large enough effect; inconclusive = small, poorly fitted or top-dose-only effect, or effect the other way; inactive = no such curve, though single readings can be large or run the other way. Some of the results follow.

biological target: Cytochrome P450 1A2 (Homo sapiens) (UniProt P05177); assay: Cytochrome panel assay with activity outcomes; settings: recombinant CYP, pro-luciferin dealkylation, luminescence, p450-cyp1a2; series mostly up to 57.1 µM
% is set by controls: 0 for no effect and ±100 for the full control effect.

Cytochrome P450 1A2 (Homo sapiens), sequence (P05177 whole entry, looked up): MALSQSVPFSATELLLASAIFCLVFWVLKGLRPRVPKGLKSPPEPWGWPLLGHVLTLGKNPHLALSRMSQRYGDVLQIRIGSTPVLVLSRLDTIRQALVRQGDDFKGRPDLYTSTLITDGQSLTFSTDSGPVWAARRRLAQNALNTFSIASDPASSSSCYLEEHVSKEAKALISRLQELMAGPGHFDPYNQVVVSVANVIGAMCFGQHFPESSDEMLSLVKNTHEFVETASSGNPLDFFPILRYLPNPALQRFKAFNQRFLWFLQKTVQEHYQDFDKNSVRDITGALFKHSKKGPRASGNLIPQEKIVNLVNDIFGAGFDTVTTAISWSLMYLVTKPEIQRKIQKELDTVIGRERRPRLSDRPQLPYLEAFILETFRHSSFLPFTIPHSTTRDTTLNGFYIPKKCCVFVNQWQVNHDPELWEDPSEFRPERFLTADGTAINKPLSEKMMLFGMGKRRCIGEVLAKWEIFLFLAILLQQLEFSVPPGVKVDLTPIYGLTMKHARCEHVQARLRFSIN

| Structure (SMILES) | activity, negative = inhibition | AC50 |
| --- | --- | --- |
| CN(C)c1ncc2nc(-c3ccccc3)c(=O)n(CCC#N)c2n1 | – | 1.58 µM (active) |
| CCC(=O)OCC(=O)[C@@]1(OC(=O)CC)[C@H](C)C[C@@H]2[C@H]3CCC4=CC(=O)C=C[C@]4(C)[C@]3(Cl)[C@@H](O)C[C@@]21C | -7.99% [at 25.6 µM] (inactive) | – |
| O=C(N/N=C/c1ccccn1)c1ccc(Br)o1 | – | 6.31 µM (active) |
| CO[C@@H]1COC(=O)[C@H](Cc2ccccc2)NC(=O)C/C=C\[C@@H](C)[C@H](OC)COC(=O)[C@@H](C)NC(=O)C/C=C\[C@H]1C | -3.56% [at 11.4 µM] (inactive) and 1.16% [at 11.4 µM] (inactive) | – |
| COc1ncc2ncc(=O)n(C3CC3)c2n1 | – | 10 µM (active) |
| COc1ncnc(NS(=O)(=O)c2ccc(N)cc2)c1OC | – | inactive |
| CC(=O)Nc1ccc(OC[C@@H](O)CNC(C)C)cc1 | 6.78% [at 25.6 µM] (inactive) | – |
| CN(C)C(=O)c1ccc(-c2ccc3ncnc(N4CCOCC4)c3c2)cc1 | – | inactive |
| CN1C(C(=O)Nc2ccccn2)=C(O)c2sccc2S1(=O)=O | – | inactive |
| CC(C)NC(=O)N1CC[C@@]2(CCCN(C(=O)c3cccn3C)C2)C1 | – | inactive |
| CCOc1nc(N2CCCCC2)nc(-n2cc(-c3ccccc3)nn2)n1 | – | 2.51 µM (active) |
| CN(C)C(N)=NCCC[C@H](N)C(=O)O | – | inactive |
| CCn1c(C)nc2cc(S(=O)(=O)C(F)F)ccc21 | – | 5.01 µM (active) |
| Cc1ccc(/C=N/NC(=O)CSc2nc3ccccc3n2C)s1 | – | 2.51 µM (active) |
| CN(CCc1ccccn1)c1ccc2c(c1)Cc1ccccc1-2 | – | 0.631 µM (active) |
| CSc1nncc(-c2ccc(F)c(F)c2)n1 | – | 3.55 µM (active) |
| CN(C)c1cc(-c2cccc(NS(C)(=O)=O)c2)ncn1 | – | 1.26 µM (active) |
| COC(=O)[C@H]1C[C@@H]1[C@H](NC(=O)c1ccccc1)c1ccccc1 | – | 15.8 µM (active) |
| C[C@@](N)(Cc1ccc(O)c(O)c1)C(=O)O | – | inactive |
| NC(N)=[N+]1CCc2ccccc2C1 | – | inactive |
| Cc1cccc(OCCn2c(-c3ccco3)nc3ccccc32)c1 | – | 1.58 µM (active) |

| Structure (SMILES) | activity, negative = inhibition | AC50 |
| --- | --- | --- |
| Cn1cccc1C(=O)N1CCC2(CC1)CN(c1ccncc1)C2 | – | inactive |
| N#CCCn1c(=O)c(-c2ccc(Cl)cc2)nc2cnc(Oc3cccc(Cl)c3)nc21 | – | inactive |
| Cc1cc(C)cc(N2C(=O)CC(Sc3nnnn3-c3ccccc3)C2=O)c1 (stereo unspecified) | – | inactive |
| CN1C(=O)CC[C@@H]1c1cccnc1 | – | inactive |
| CN(C)CCn1c(=O)n(Cc2ccco2)c(=O)c2c3c(sc21)CCCCC3 | – | 2.24 µM (active) |
| O=C(c1ccccc1NS(=O)(=O)c1cccc([N+](=O)[O-])c1)N1CCOCC1 | – | inactive |
| CCOC(=O)c1cc(-c2ccc(Cl)cc2)nc2c1c(C)nn2CCC#N | – | 0.891 µM (active) |
| CCN1CCC[C@H]1CNC(=O)c1cc(S(N)(=O)=O)ccc1OC | – | inactive |
| COC(=O)N1CCC2(CCCN(C(=O)Nc3ccccc3)C2)CC1 | – | inactive |
| CCCCn1cnc2c(cnn2-c2ccc(F)cc2)c1=O | – | 3.16 µM (active) |
| NC1=NC2(CCCCC2)N=C(Nc2ccc(F)cc2F)N1 | – | inactive |
| C=CCNC(=O)c1cccn1-c1ccsc1C(=O)OC | – | inactive |
| CCn1c2ccccc2c2cc(/C=N/n3cn[nH]c3=S)ccc21 | – | 2.82 µM (active) |
| CCOc1cc(NC(=S)Nc2cccc(C)c2)c(OCC)cc1NC(=O)CC(C)C | – | 5.01 µM (active) |
| CCCCNC(=O)[C@@H]1Cc2ccccc2N1C(=O)[C@H](N)CC | – | 20 µM (active) |
| CCOC(=O)CCN1C(=O)[C@H]2[C@H]3[C@H](O)[C@H](O)C/C(=N/OC/C=C(\C)CCC=C(C)C)[C@H]3CC[C@@H]2C1=O | 1.64% [at 11.4 µM] (inactive) | – |
| COc1ccc(C2CC(=O)CC(=O)C2n2cncn2)cc1 (stereo unspecified) | – | inactive |
| Cc1ccc(C(=O)Nc2ccc(Cc3ccncc3)cc2)cc1[N+](=O)[O-] | – | 0.282 µM (active) |
| COc1ccccc1CNc1ncncc1-c1ccc(C(=O)N(C)C)cc1 | – | 12.6 µM (active) |
| COc1c(Cl)cc(Cl)cc1CNCCNCC(C)O (stereo unspecified) | – | 11.2 µM (active) |
| CC(=O)NCCNc1nc(-c2c(C)noc2C)nc2ccccc12 | – | 1.58 µM (active) |

| Structure (SMILES) | activity, negative = inhibition | AC50 |
| --- | --- | --- |
| C/C(=C\c1ccc(Cl)cc1)C(C)(C)C(=O)O | -17.1% [at 11.4 µM] (inactive) | – |
| O=C(O)CN(CCOCCOCCN(CC(=O)O)CC(=O)O)CC(=O)O | – | inactive |
| CC(C)(CC(=O)Nc1ccccc1)C(=O)O | -15.9% [at 11.4 µM] (inactive) | – |
| CCOC(=O)n1c(=O)n(Cc2ccccc2Cl)c2ccccc21 | – | 4.47 µM (active) |
| Cc1ccc(CSc2nnc(-c3ccncc3)n2CC2CCCO2)cc1 (stereo unspecified) | – | inactive |
| CC(C(=O)NCc1ccc2c(c1)OCO2)N1c2cccc3cccc(c23)S1(=O)=O (stereo unspecified) | – | 1.78 µM (active) |
| Cc1nn(C)c(Cl)c1NC(=O)OCc1ccc(Cl)cc1Cl | – | 5.01 µM (active) |
| CC(C)(C)c1ccc(COC(=O)CNC(=O)CNC(=O)Cc2ccccc2)cc1 | – | inactive |
| CC(=O)[C@H]1CC[C@@H]2[C@H]3CC=C4C[C@@H](O)CC[C@]4(C)[C@H]3CC[C@]12C | – | inactive |
| CCc1ccccc1NC(=O)CSc1nc(-c2ccccc2)nn1C(=O)c1cccc([N+](=O)[O-])c1 | – | 3.16 µM (active) |
| COc1ccc(C(=O)NC(=S)NCc2ccccc2)cc1 | – | 3.16 µM (active) |
| O=C(c1ccco1)N1CCN(c2cc(=O)n(C3CCCCC3)c(=O)[nH]2)CC1 | – | inactive |
| Cc1cc(N2CCN(C)CC2)nc2ccc(NC(=O)CCC(=O)NCc3ccco3)cc12 | – | 1.26 µM (active) |
| Cc1cccc(C(=O)Nc2nnc(-c3ccc(C(C)(C)C)cc3)s2)c1 | – | inactive |
| CCS(=O)(=O)N1CCC(C(=O)NCc2cccnc2)CC1 | – | inactive |
| O=C(O)C1CCN(c2c([N+](=O)[O-])cc(C(F)(F)F)cc2[N+](=O)[O-])CC1 | – | inactive |
| COc1ccc(-c2cc(C(F)(F)F)nc(N3CCOCC3)n2)cc1OC | – | 0.501 µM (active) |
| Cn1c(=O)c2c(nc(N3CCN(c4ccccn4)CC3)n2Cc2ccccc2Cl)n(C)c1=O | – | inactive |
| O=C(O)COc1c(Cl)cc(Cl)c2cccnc12 | -1.3% [at 2.29 µM] (inactive) | – |
